From PubChem
An excerpt weighted towards active compounds, which were near 12% of everything screened.
G9a block = G9a (human) methyltransferase inhibition; Q96KQ7; G9a H3K9 monomethylation, AlphaScreen, 2 h; Potency, µM (top dose mostly 102 µM), without a hit: at the top dose activity, negative = inhibition, hits mostly inhibitors; hit rate 8.8% among 350,000; note: % is set by controls: 0 for no effect and ±100 for the full control effect; nearly all actives have a fitted effect of over 75% in size
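AlphaScreen detection with an anti-monomethyl H3K9 antibody quantified product after a 2 h room-temperature reaction containing 500 nM biotinylated H3K9 peptide, 20 µM SAM and 20 nM enzyme, which had been preincubated 15 min with compound.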
L3MBTL1 inh = blocks human L3MBTL1 | Potency, µM (titrated, usually from 57.1 µM), without a hit: top-dose activity, negative = inhibition, usual class: inhibitors | AlphaScreen L3MBTL1–H3K9me1 peptide binding | hit rate 0.66% among 230,000 | Q9Y468; note: % is set by controls: 0 for no effect and ±100 for the full control effect; nearly all actives have a fitted effect of over 60% in size
Target sequence (Q9Y468 whole entry, looked up): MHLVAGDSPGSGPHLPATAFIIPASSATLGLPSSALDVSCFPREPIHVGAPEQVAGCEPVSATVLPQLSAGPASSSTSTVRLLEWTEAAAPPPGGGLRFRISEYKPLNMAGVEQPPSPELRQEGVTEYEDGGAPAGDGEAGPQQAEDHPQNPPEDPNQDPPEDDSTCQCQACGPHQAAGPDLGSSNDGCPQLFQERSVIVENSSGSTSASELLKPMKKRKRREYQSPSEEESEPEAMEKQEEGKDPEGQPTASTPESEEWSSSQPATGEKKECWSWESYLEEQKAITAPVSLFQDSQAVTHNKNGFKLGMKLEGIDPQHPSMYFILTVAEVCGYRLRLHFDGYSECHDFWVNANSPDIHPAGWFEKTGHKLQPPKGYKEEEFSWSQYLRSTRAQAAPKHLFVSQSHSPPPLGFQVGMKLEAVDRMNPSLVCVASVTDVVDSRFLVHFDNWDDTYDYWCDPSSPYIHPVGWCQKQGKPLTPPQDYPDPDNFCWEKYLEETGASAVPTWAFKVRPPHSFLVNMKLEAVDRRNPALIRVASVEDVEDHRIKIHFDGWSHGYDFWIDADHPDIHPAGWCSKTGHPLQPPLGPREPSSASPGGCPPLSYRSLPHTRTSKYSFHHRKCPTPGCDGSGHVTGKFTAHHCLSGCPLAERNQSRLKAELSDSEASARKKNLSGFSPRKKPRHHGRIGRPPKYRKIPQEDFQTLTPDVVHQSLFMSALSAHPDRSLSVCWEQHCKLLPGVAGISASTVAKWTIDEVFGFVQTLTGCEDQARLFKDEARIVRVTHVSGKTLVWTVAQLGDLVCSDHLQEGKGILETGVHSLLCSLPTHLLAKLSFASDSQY
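L3MBTL1 50 nM + b-AHA-H3(1-15)K9me1 75 nM, 30 min RT; compound added, 30 min RT; streptavidin donor/Ni-chelate acceptor beads 10 ug/mL each final, 30 min RT dark; AlphaScreen read.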
Sfp inh = Sfp phosphopantetheinyl transferase inhibition | hit rate 3.5% among 310,000 | Biochemical Sfp PPTase activity, qHTS | Potency, µM, for the others: largest response in the series, negative = inhibition, actives largely listed as inhibitors;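 note: the enzyme is Sfp with the accession as filed and its product quenches rhodamine fluorescence; 0% = enzyme reaction without inhibitor and -100% = no enzyme wells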
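Reaction rates are the 30-min fluorescence difference (ex 525, em 598 nm) in wells containing 15 nM Sfp, 5 uM rhodamine-CoA and 12.5 uM BHQ-2-YbbR at pH 7.6 with 10 mM MgCl2.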
HP1b chromo inh = blocks HP1-beta chromodomain binding to methylated histone tails. AlphaScreen HP1-beta / biotin-H3K9me3 peptide binding. Potency, µM (series often up to 114 µM), inactives show at the highest dose activity change, negative = inhibition, hits mostly inhibitors. hit rate 0.56% among 390,000. AID 540317; note: nearly all actives have a fitted effect of over 70% in size
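AlphaScreen: HP1-beta (50 nM) preformed 30 min with biotin-H3(1-18)K9me3 peptide (50 nM) in PBS pH 7.4, 0.01% Tween-20. Compound added for 30 min at RT, then streptavidin donor/nickel chelate acceptor beads (10 ug/mL) for 30 min.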
BAZ2B inh = BAZ2B (human) inhibition. AlphaScreen BAZ2B-H3K14Ac peptide displacement. hit rate 4.4% among 360,000. Potency, µM (highest dose often 114 µM), without a hit: top-dose activity change, negative = inhibition, most hits filed as inhibitors. Q9UIF8. AID 504333; note: % is set by controls: 0 for no effect and ±100 for the full control effect; nearly all actives have a fitted effect of over 60% in size
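AlphaScreen displacement: compounds (up to 110uM) incubated 30 min at room temperature with a preformed 50 nM BAZ2B/50 nM biotinylated H3K14Ac peptide complex in PBS pH 7.4 with Tween-20. Donor and acceptor beads at 10 ug/mL final added, 20 min light-protected before reading.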
JMJD2A Tudor inh = blocks the human JMJD2A Tudor domain. hit rate 4.4% among 390,000. AID 504339. AlphaScreen JMJD2A-Tudor / H3K4me3 peptide binding. Potency, µM (series often up to 114 µM), inactives show top-dose activity change, negative = inhibition, hits mostly inhibitors. O75164; note: % is set by controls: 0 for no effect and ±100 for the full control effect; nearly all actives have a fitted effect of over 50% in size
Numbers without * were called inactive; ? = inconclusive; . = not tested or not shown; [ ] = another dose, or the depositor's remark. Calls come from the whole dose curve; as a rule, active = well fitted curve in the direction sought with a large enough effect; inconclusive = small, poorly fitted or top-dose-only effect, or another doubt; inactive = no such curve, though single readings can be large; an effect the other way counts as inactive or inconclusive. Potency is the fitted concentration of half-maximal effect.

SMILES	G9a block	L3MBTL1 inh	Sfp inh	HP1b chromo inh	BAZ2B inh	JMJD2A Tudor inh
CSc1nc(C=Nc2ccccc2Cl)c(O)n1Cc1cccc(Cl)c1	.	42%	-21%	5%	-19%	79µM*
Cn1c(CC2C(=O)Nc3ccc(Br)cc32)nc2ccccc2c1=O (configuration not stated)	50µM*	0%	-3%	31%	-4%	-15%
O=c1c2c(-c3ccc([N+](=O)[O-])cc3)csc2nc2n1CCCCC2	35µM*	-28%	-26%	?	?	?
O=C(CSc1nnc(Cn2c(=O)sc3ccccc32)n1-c1ccccc1)N1CCCC1	-10%[59 µM]	-1%	16%	55%	-1%	-7%
O=C(CN1CCN(S(=O)(=O)c2cc(Cl)ccc2Cl)CC1)Nc1cccc(F)c1	5%[59 µM]	.	.	16%[57 µM]	-2%	-8%
Cc1ccc2cc(C(c3nnnn3C3CCCC3)N(Cc3ccco3)Cc3cccs3)c(=O)[nH]c2c1 (configuration not stated)	28µM*	.	-11%	10%	-6%	-7%
COC(=O)c1ccc2c(=O)n(CCO)c(=S)[nH]c2c1	?	-17%	10%	24%	-30%	?
O=C(/C=C/c1cccs1)NCc1cccs1	.	.	.	24%	.	-10%
Cc1nn(-c2ccccc2)c(N)c1N=Nc1ccc(Cl)cc1	35µM*	?	?	?	40µM*	45µM*
COc1ccc(CNC(=O)COC(=O)CCCOc2ccc(Cl)cc2Cl)cc1	0%	5%	1%	42%	-2%	19%
Cc1cc(C)cc(OCCCCn2cncn2)c1	10µM*	5%	-21%	?	?	28µM*
Cc1cccc(/C=N/NC(=O)c2c(-c3ccccc3)noc2C)c1O	.	.	31%	42%	25µM*	?
CN(C)C(=O)c1ccc(N=Nc2c(O)c3ccccc3[nH]c2=O)cc1	.	.	.	-13%	.	-16%
O=C(NC(=O)c1csnn1)Nc1ccccc1Cl	89µM*	.	3%	27%	-20%	-16%
CC(C)(C)c1cc(NS(=O)(=O)c2ccc3c(c2)OCCO3)on1	-6%[59 µM]	-1%	-2%	24%	3%	-34%
Cc1ccc(NC(=O)c2cnn3c(C(F)F)cc(-c4ccccc4)nc23)cc1F	-13%[59 µM]	.	.	46%	3%	-1%
COc1cccc(C=Nc2ccc(N3CCOCC3)cc2)c1O	?	-9%	1%	13%	-35%	-21%
c1ccc(-c2[nH]ncc2-c2ccnc3ccccc23)nc1	.	.	1%	.	.	.
Cn1cccc1Cc1nnc(SCC(=O)Nc2ccc(F)cc2)n1-c1ccc(F)cc1	45µM*	?	-20%	-17%	?	?
Cc1ccc(C(C(=O)NCc2ccco2)N(C(=O)Cn2nnc3ccccc32)c2ccccc2)o1 (configuration not stated)	45µM*	-6%	-13%	-19%	-8%	-34%
CC1CCc2c(sc(N)c2C(N)=O)C1 (configuration not stated)	?	-7%	-83%	-21%	-30%	?
CCN1CCN(CC#CCOc2ccccc2OC)CC1	-47%[0.501 µM]	7%[2.29 µM]	?	?	22µM*	0.79µM*
Cc1ccc(C2CC(=O)Nc3c2c(C)nn3-c2nc(C)cc(C)n2)c(C)c1 (configuration not stated)	3%[59 µM]	.	.	67%	-23%	-8%
COc1cc(Cl)cc2c1Sc1ccccc1/C2=C/CCN(C)C	?	-13%	-17%	-18%	45µM*	?
Fc1c(F)c(F)c(N/N=C/c2c[nH]c3ccccc23)c(F)c1F	?	-11%	2%	-25%	?	?
SMILES	G9a block	L3MBTL1 inh	Sfp inh	HP1b chromo inh	BAZ2B inh	JMJD2A Tudor inh
CSc1nc(N)c2ncn([C@@H]3O[C@H](COP(=O)(O)OP(=O)(O)OP(=O)(O)O)[C@@H](O)[C@H]3O)c2n1	37%[59 µM]	.	-16%	.	.	.
CCOC(=O)N1CCc2c(sc(NCc3cc(OC)c(OC)cc3OC)c2C(=O)Nc2ccc(OCC)cc2)C1	3.2µM*	.	.	?	?	11µM*
CCN1CCN(c2cc(=O)n(C3CCCCC3)c(=O)[nH]2)CC1	50µM*	-15%	20%	58%	11%	8%
Nc1nc(Nc2ccccc2F)sc1C(=O)c1ccccc1	11%[0.501 µM]	.	-10%	-12%	45µM*	?
CCCN1CCC(=O)N(CCO)CC1	45µM*	-6%	12%	27%	-11%[57.1 µM]	-19%
Cc1nn(Cc2ccc(C(=O)NN)cc2)c(C)c1Cl	2%	5%	14%	32%	-5%	-14%
COc1cccc(CNC(=O)c2ccc(NC(=O)N3CC(C)Sc4ccccc43)cc2)c1 (configuration not stated)	8%[59 µM]	.	.	46%	0%	1%
Cc1cccc(NC(=O)CSc2nc(-c3ccco3)nc3cc(=O)[nH]n23)c1	14%[12.7 µM]	3%	.	27%	79µM*	-20%
Cc1cc(NC(=O)CSc2cn(CCNC(=O)c3ccc(Cl)cc3)c3ccccc23)no1	?	?	8%	41%	-8%	-6%
O=C1N/C(=C/c2cccn2-c2ccccc2)C(=O)N1Cc1ccc(F)cc1	13µM*	1%	45µM*	12%	-24%	-30%
Cc1cccc(OCCOCCn2c(-c3ccc(Cl)cc3)nc3ccccc3c2=O)c1C	86%[59 µM]	.	.	108%	57%	59%
Nc1cccc(S(=O)(=O)N2CCN(S(=O)(=O)c3ccc4c(c3)OCCO4)CC2)c1	.	.	.	.	.	-2%
O=c1c2ccccc2sc2c(CO)ccc(NCCN3CCCCC3)c12	.	.	.	?	.	50µM*
O=C(NNS(=O)(=O)c1ccccc1[N+](=O)[O-])c1ccc(O)cc1	?	.	7%	?	50µM*	5.6µM*
CC(=O)C1=C(C)NC(SCC(N)=O)=C(C#N)C1c1ccco1 (configuration not stated)	?	14%	89µM*	33%	?	-15%
CCCCc1ccc(-n2nc3ccc(NC(=O)c4cc5ccccc5o4)cc3n2)cc1	-1%[59 µM]	.	.	27%	0%	-15%
Cc1cc(=O)n2[nH]c(=O)c(N=Nc3ccccc3)c2[nH]1	-13%[12.7 µM]	-1%	-2%	9%	?	?
Fc1ccc(C(NCCc2ccccc2)c2nnc(-c3ccccc3Cl)o2)cc1 (configuration not stated)	118%[59 µM]	.	.	89%	55%	53%
COc1ccc(C(CNC(=O)C(=O)Nc2ccc3c(c2)OCO3)N2CCN(C)CC2)cc1 (configuration not stated)	-26%[59 µM]	-2%	.	19%	10%	-6%
